Inhibition data for ten molecules are collected here from ChEMBL document CHEMBL4513134, “CO-ADD screening of University of Queensland (Australia) compounds” (2021).

One experiment relates to Klebsiella pneumoniae. The conditions noted are these: Concentration 32 ug.mL-1; ASSAY_TEST Inhibition of Bacterial Growth; detection method Absorption (OD600); MEDIA CAMHB; plate type 384well; NBS; CORNING #3640; time 18 hr.
The next experiment deals with Candida albicans. The conditions noted are these: 32 ug/mL.
The test system of the next experiment is Cryptococcus neoformans. The conditions noted are these: Concentration 32 ug.mL-1; ASSAY_TEST Inhibition of Fungal Growth; detection method Resazurin; Absorption (OD600-OD570); plate type 384well; NBS; CORNING #3640.

Entries with a potency or affinity are not part of this list.

Turning to `Cn1c([N+](=O)[O-])cnc1C(=O)NCc1cccc(OC(F)(F)F)c1`, the values for the Inhibition in the experiment with Klebsiella pneumoniae, in the experiment with Candida albicans and with Cryptococcus neoformans were 27.4%, 11.6% and -18.54%, respectively.

`CC(NC(=O)c1ncc([N+](=O)[O-])n1C)c1ccc(F)cc1` (stereo not given): the Inhibition in the experiment with Klebsiella pneumoniae is 14.44%; in the experiment with Candida albicans, 6.03%; in the experiment on Cryptococcus neoformans it was -25.7%.

For `Cn1c([N+](=O)[O-])cnc1C(=O)NCc1ccccn1.O=C(O)C(F)(F)F`, the Inhibition in the experiment on Klebsiella pneumoniae was 22.41%; with Candida albicans, 4.77%; in the experiment on Cryptococcus neoformans, -18.89%.

With `Cn1c([N+](=O)[O-])cnc1C(=O)NC1CC1`, the Inhibition in the experiment with Klebsiella pneumoniae was 0.14%; in the experiment with Candida albicans it was 5.96%; in the experiment on Cryptococcus neoformans, -21.85%.

On to `Cn1c([N+](=O)[O-])cnc1C(=O)NCc1ccc(F)cc1`, for which the values for the Inhibition in the experiment on Klebsiella pneumoniae, in the experiment on Candida albicans and in the experiment with Cryptococcus neoformans were 15.94%, 7.55% and -24.39%, respectively.

In the case of `Cn1c([N+](=O)[O-])cnc1C(=O)N1CCCC1`, the Inhibition in the experiment with Klebsiella pneumoniae is 30.2%; in the experiment on Candida albicans, 7.94%; with Cryptococcus neoformans it was -19.05%.

In the case of `CN(C)C(=O)c1ncc([N+](=O)[O-])n1C`, the Inhibition in the experiment with Klebsiella pneumoniae is 22.37%; with Candida albicans, 10.4%; with Cryptococcus neoformans it was -8.01%.

As for `Cn1c([N+](=O)[O-])cnc1C(=O)N1CCOCC1`, the figures for the Inhibition in the experiment with Klebsiella pneumoniae, in the experiment with Candida albicans and in the experiment on Cryptococcus neoformans were 22.51%, 14.1% and -21.61%, respectively.

Consider `Cc1ccc(CCNC(=O)c2ncc([N+](=O)[O-])n2C)cc1`, for which the Inhibition in the experiment on Klebsiella pneumoniae is 27.87%; with Candida albicans, 12.1%; with Cryptococcus neoformans, -8.7%.

Regarding `Cn1c([N+](=O)[O-])cnc1C(=O)NCc1ccc(OC(F)(F)F)cc1`, the results for the Inhibition in the experiment with Klebsiella pneumoniae, in the experiment with Candida albicans and in the experiment with Cryptococcus neoformans were 21.15%, 21.3% and 2.62%, respectively.
